About 45 (2%) of roughly 2,200 compounds were called active. No rule for the calls is given here. The list is a sample of the results. Entries with a potency or affinity are not part of this list.
These molecules were tested against Runt-related transcription factor 1 (Homo sapiens) + Core-binding factor subunit beta (Homo sapiens) (UniProt Q01196+Q13951) (assay: inhibitors of RUNX1 Runt–CBFb-SMMHC binding, biochemical, TR-FRET (AID 1438)). Settings: TR-FRET Runt domain–CBFb-SMMHC binding, at 20 µM, active compounds read high.
Chain of Runt-related transcription factor 1 (Homo sapiens) + Core-binding factor subunit beta (Homo sapiens) (Q01196 whole entry, looked up, the tested form may be a part): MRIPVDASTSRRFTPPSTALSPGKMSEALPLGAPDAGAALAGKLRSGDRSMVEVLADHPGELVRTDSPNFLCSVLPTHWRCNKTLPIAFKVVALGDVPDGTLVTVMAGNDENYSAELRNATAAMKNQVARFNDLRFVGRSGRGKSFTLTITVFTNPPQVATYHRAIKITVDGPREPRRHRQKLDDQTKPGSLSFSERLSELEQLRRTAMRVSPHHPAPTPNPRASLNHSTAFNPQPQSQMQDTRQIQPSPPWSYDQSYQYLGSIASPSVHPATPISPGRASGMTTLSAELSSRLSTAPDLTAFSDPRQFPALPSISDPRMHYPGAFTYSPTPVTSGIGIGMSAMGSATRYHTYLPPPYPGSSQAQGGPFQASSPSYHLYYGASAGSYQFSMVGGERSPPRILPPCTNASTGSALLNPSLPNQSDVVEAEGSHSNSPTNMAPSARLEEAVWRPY
Chain of Runt-related transcription factor 1 (Homo sapiens) + Core-binding factor subunit beta (Homo sapiens) (Q13951 whole entry, looked up, the tested form may be a part): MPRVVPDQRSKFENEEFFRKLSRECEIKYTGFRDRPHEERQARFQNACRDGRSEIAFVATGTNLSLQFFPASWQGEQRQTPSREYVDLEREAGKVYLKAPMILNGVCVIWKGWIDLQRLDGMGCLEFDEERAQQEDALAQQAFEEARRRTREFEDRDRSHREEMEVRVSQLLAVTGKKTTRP

inhibition, inactive:
CC(C)OC(=O)CC(=O)CSc1nc2c(cc1C#N)CCCCCC2 38.5%
COc1ccc(CCn2c(N)c(C(=O)NCc3ccco3)c3nc4ccccc4nc32)cc1 46.3%
COc1ccccc1NC(=O)c1cc2ccc(O)cc2o/c1=N\O -13.2%
COCCCNC(=O)c1c(N)n(-c2ccccc2)c2nc3ccccc3nc12 -6.7%
CCCN1C2=C(C(=O)CCC2)C(c2ccc(O)c(Br)c2)C2=C1CCCC2=O 24.4%
CCCn1c(=NC(=O)c2c(-c3c(F)cccc3Cl)noc2C)c(C(=O)OCC)cc2c(=O)n3ccccc3nc21 -16.8%
COC(=O)C1=CN(CC2CCCO2)C=C(C(=O)OC)C1c1ccccc1C(F)(F)F (configuration not stated) 45.6%
COC(=O)Cc1cc(=O)oc2cc(O)ccc12 32.6%
N#Cc1c(NC(=O)CSc2ncc(-c3ccccc3)n2CC2CCCO2)sc2c1CCCC2 (configuration not stated) -3.3%
COc1c(O)ccc2c1CN1CCc3cc4c(cc3C1C2)OCO4 (configuration not stated) -9.6%
O=C(Nc1nc2c(s1)CN(Cc1ccccc1)CC2)C1CCCC1 -11.2%
O=S(=O)(Nc1ccc(-c2nc3cccnc3s2)cc1)c1cccs1 29.2%
O=C(Cn1c2ccccc2c(=O)c2ccccc21)Nc1ccccc1F -15.4%
Cc1cc(C)cc(Oc2nc3ccccn3c(=O)c2/C=C(\C#N)C(=O)NC2CCS(=O)(=O)C2)c1 (configuration not stated) -134%
CCOc1ccc2nc(NCCNC(=O)CC)c(C#N)cc2c1 33.5%
Cc1cc(-c2nc3cccnc3s2)ccc1NS(=O)(=O)c1cccs1 -9.2%
O=C(O)CSc1c2c(nc3cc(C(=O)N4CCOCC4)ccc13)CCCC2 -4.9%
CCCS(=O)(=O)c1c(S(=O)(=O)CCC)c2c(C)cccn2c1C(=O)N/N=C/c1cc(O)cc(O)c1 1.8%
Cc1ccccc1C(=O)N=c1c(C#N)cc2c(=O)n3cccc(C)c3nc2n1Cc1ccco1 47%
N#Cc1c2c(c(Nc3ccccc3)n3c1nc1ccccc13)CCC2 33.8%
COc1ccc(-c2cc(C(F)(F)F)n3nc(N)nc3n2)cc1 25.3%
O=C1C2C3C=CC(CO)(O3)C2C(=O)N1c1ccc(-c2ccccc2)cc1 (configuration not stated) 27.4%

— PubChem BioAssay AID1438 (Sanford-Burnham Center for Chemical Genomics, 2008)
